This is a sample that favours compounds with a hit; in the whole collection about 2.9% have one here.
EPAC2 ant val = validation of human EPAC2 antagonists. EPAC2 Rap1B BODIPY-GDP exchange, fluorescence. actives 1.7% (n = 16,000). Potency, µM (titrated, usually from 112 µM), most hits filed as inhibitors; note: nearly all actives have a fitted effect of over 40% in size
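Fluorescent exchange read-out: 100 nM EPAC2 with 250 nM RAP1B–BODIPY-GDP and 50 uM GDP; BODIPY-GDP release lowers fluorescence. Read at 480/540 nm every 5 min for 30 min at room temperature; normalized to 6.5 mM cAMP.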
EPAC1 ag val = human EPAC1 agonism, validation; Potency, µM, hits mostly activators; AID 1645883; actives 1% (n = 16,000); EPAC1 Rap1b BODIPY-GDP exchange, fluorescence; note: nearly all actives have a fitted effect of over 70% in size
Large screens that a line does not name were inactive; ! = not confirmed by another sample. Calls come from the whole dose curve; as a rule, active = well fitted curve in the direction sought with a large enough effect; inconclusive = small, poorly fitted or top-dose-only effect, or another doubt; inactive = no such curve, though single readings can be large; an effect the other way counts as inactive or inconclusive.

O=C(O)CCC/C=C\C[C@@H]1[C@@H](/C=C/[C@@H](O)COc2cccc(Cl)c2)[C@H](O)C[C@@H]1O	none
O=C(c1cnccn1)N1CCC[C@@]2(CCN(c3cccc(-c4ccccc4)c3)C2)C1	EPAC2 ant val inconclusive, EPAC1 ag val 100µM
CN(Cc1ccco1)c1ncnc2ccc(-c3ccoc3)cc12	EPAC2 ant val 45µM
CCNc1ncc2nc(-c3cccs3)c(=O)n(C[C@H]3CCCO3)c2n1	none
Clc1cccc2c1CN(C1=NCCN1)C2	none
O=C1N[C@@H](Cc2c[nH]c3ccccc23)C(=O)N[C@H]1Cc1c[nH]c2ccccc12	none
OCCN(CCO)c1ccc(/C=C/c2ccnc3ccccc23)cc1	none
CN(C)c1ccc(-c2nc(N(C)Cc3ccco3)c3ccccc3n2)cc1	EPAC1 ag val inconclusive
CC(C)[C@H](N)C(=O)OCC(CO)OCn1cnc2c(=O)[nH]c(N)nc21 (stereo partly drawn)	EPAC2 ant val inconclusive
CC(=O)C[C@H]1c2cc(C(F)(F)F)ccc2S(=O)(=O)N1Cc1ccccc1	EPAC2 ant val inconclusive
CCN(CC)CCC(=O)N1c2ccccc2Sc2ccc(C(F)(F)F)cc21	EPAC1 ag val inconclusive
COc1cc(OC)c(/C=C/c2ccc3ccccc3n2)c(OC)c1	EPAC1 ag val inconclusive
COC(=O)C1CCCCN1Cc1ccc2c(c1)CN(Cc1cnn(-c3ccccc3)c1)CCO2 (stereo not drawn)	none
CN(C)C(=O)c1ccc(-c2nc(N(C)Cc3ccco3)c3ccccc3n2)cc1	EPAC1 ag val inconclusive
Cc1noc(C)c1-c1nc(N(C)Cc2ccco2)c2ccccc2n1	EPAC2 ant val 20µM, EPAC1 ag val inconclusive
COc1ccc(-c2oc3ccccc3c(=O)c2O)cc1	none
COc1cc(-c2oc3cc(O)ccc3c(=O)c2O)ccc1O	none
NC(=O)n1c(O)c(C(=O)c2cccs2)c2cc(Cl)ccc21	none
O=C(c1cnccn1)N1CCC[C@@]2(CCN(c3ccccc3)C2)C1	none
CN(C)c1ccc(/C=C/c2c(Cl)cnc3ccccc23)cc1	EPAC1 ag val 100µM
Cc1cc(Cl)ccc1OCC(=O)NCC1Cc2cc(-c3cnccn3)ccc2O1 (stereo not drawn)	none
O=S1(=O)OC(c2ccc(O)cc2)(c2ccc(O)cc2)c2ccccc21	none
Cc1noc(C)c1-c1nccc(N(C)Cc2ccco2)n1	none
c1ccc2sc(-c3cc4c(c(OC5CCOC5)c3)OCCN(Cc3cccn3-c3nccs3)C4)nc2c1 (stereo not drawn)	none
O=C1OC2(c3ccc(O)cc3Oc3cc(O)ccc32)c2ccccc21	EPAC1 ag val inconclusive
O=C(O)c1ccccc1Nc1ccccc1	none
CN(Cc1ccco1)c1nc(-c2cccc(C#N)c2)nc2ccccc12	EPAC1 ag val 100µM
COc1ccc(C(=O)N2CCC3(CC2)CN(c2cccc(-c4ccccc4)c2)C3)cc1	EPAC1 ag val 112µM
O=c1c(CCc2ccccc2)nc2cnc(N3CCOCC3)nc2n1Cc1cccs1	none
COc1cccc(-c2nc3cc(SC)ccc3cc2CN(C(=O)c2sccc2C)C2CC2)c1	EPAC2 ant val 40µM, EPAC1 ag val inconclusive
CCC1Nc2cc(Cl)c(S(N)(=O)=O)cc2S(=O)(=O)N1 (stereo not drawn)	none
Cn1cc(-c2nc3cnc(N4CCOCC4)nc3n(CCC#N)c2=O)c2ccccc21	EPAC1 ag val 112µM
COC(=O)C[C@H]1c2ccc(C(F)(F)F)cc2S(=O)(=O)N1Cc1ccccc1	EPAC2 ant val 25µM
Cc1cccc(C(=O)NCc2nc(-c3ccccc3NC(=O)C3CCCO3)oc2C)c1 (stereo not drawn)	none
CCCCCCCCCCCCCCCC[n+]1ccc(/C=C/c2c[nH]c3ccccc23)cc1	EPAC1 ag val inconclusive
COc1ccccc1C1CN(Cc2cccc(C)n2)Cc2ccccc2O1 (stereo not drawn)	EPAC2 ant val inconclusive
CN1CCN(c2ncc3nc(-c4ccc(F)cc4)c(=O)n(C4CC4)c3n2)CC1	none
Cn1cccc1C(=O)N1CCC[C@@]2(CCN(c3cccc(-c4ccccc4)c3)C2)C1	none
CN(C)c1ccc(/C=C/c2ccnc3ccccc23)cc1Cl	EPAC2 ant val inconclusive
Cc1cc(O)c2c(O)c3c(O)cccc3cc2c1	none
O=Cc1ccc(O)cc1	none
COc1cccc(CN2C(=O)NC(C)(C3CCN(Cc4cccc(O)c4)CC3)C2=O)c1OC (stereo not drawn)	none
CN(C)c1ccc(-c2nc(N(C)C)c3ccccc3n2)cc1	none
COc1ccc(OC)c(/C=C/c2nc3ccccc3nc2C)c1	EPAC2 ant val inconclusive, EPAC1 ag val 100µM
CN(C)c1ncc2nc(-c3cccs3)c(=O)n(C[C@H]3CCCO3)c2n1	EPAC1 ag val 112µM
CC(=O)N1CCC2(CCCN(C(c3ccccc3)c3ccccc3)C2)CC1	EPAC2 ant val 32µM
CCCCCCC[n+]1ccc(/C=C/c2c(C)[nH]c3ccccc23)cc1	EPAC1 ag val 100µM
c1ccc2c(Cc3c[nH]c4ccccc34)c[nH]c2c1	EPAC2 ant val inconclusive, EPAC1 ag val 100µM
COc1ccc(C(=O)N2CCC[C@@]3(CCN(Cc4ccccc4)C3)C2)cc1	none
Cc1cc(/C=C/c2ccnc3ccccc23)ccc1N(C)C	EPAC1 ag val 100µM
COc1cc(CNC(=O)CCCC/C=C/C(C)C)ccc1O	EPAC2 ant val 40µM!
COC(=O)[C@@H]1C2CC3c4[nH]c5cc(OC)ccc5c4CCN3CC2C[C@H](OC(=O)c2cc(OC)c(OC)c(OC)c2)C1OC (stereo partly drawn)	EPAC1 ag val 100µM
COc1ccc(NC(=O)N2CC[C@@]3(CCCN(S(C)(=O)=O)C3)C2)cc1	none
COc1cccc(C(=O)N(Cc2cc3ccc(C)cc3nc2N(C)C)C2CC2)c1OC	EPAC2 ant val 14µM
CC(CCC(=O)O)C1CCC2C3CC[C@H]4CC(O)CC[C@@]4(C)C3CC(O)[C@]12C (stereo partly drawn)	EPAC1 ag val inconclusive
COC(=O)[C@@H]1C[C@@H](NC(=O)c2cnsn2)CN1Cc1ccc(Cl)cc1	EPAC1 ag val inconclusive
CCCCCCCCCCCCCCCC[n+]1ccc(/C=C/c2c(C)[nH]c3ccccc23)cc1	EPAC2 ant val inconclusive
COc1ccc(-c2nc3cc(F)ccc3cc2CN(C(=O)c2cccs2)C2CC2)cc1	none
CC1(C)C2CC[C@]3(C)[C@H](C(=O)C=C4[C@@H]5C[C@@](C)(C(=O)O)CC[C@]5(C)CC[C@]43C)[C@@]2(C)CC[C@@H]1O[C@H]1O[C@H](C(=O)O)[C@@H](O)[C@H](O)[C@H]1O[C@@H]1O[C@H](C(=O)O)[C@@H](O)[C@H](O)[C@H]1O (stereo partly drawn)	EPAC2 ant val inconclusive
Nc1cccc2c(N)cccc12	EPAC2 ant val inconclusive
O=C(c1ccco1)N1CCC2(CCCN(c3cccc(-c4ccccc4)c3)C2)CC1	EPAC1 ag val inconclusive
CC(=O)N1CCN(c2ccc(OCC3CO[C@@](Cn4ccnc4)(c4ccc(Cl)cc4Cl)O3)cc2)CC1 (stereo partly drawn)	EPAC2 ant val 35µM, EPAC1 ag val inconclusive
CC(C)=CCOc1ccc(/C=C/C(=O)c2ccc(OCC=C(C)C)cc2OCC(=O)O)cc1	none
Cc1cc(N)c2cc(NC(=O)Nc3ccc4nc(C)cc(N)c4c3)ccc2n1	EPAC2 ant val 40µM, EPAC1 ag val 56µM
O=C(Nc1ccc(C(=O)Nc2ccc(C(=O)Nc3ccc(S(=O)(=O)O)c4cc(S(=O)(=O)O)cc(S(=O)(=O)O)c34)cc2)cc1)Nc1ccc(C(=O)Nc2ccc(C(=O)Nc3ccc(S(=O)(=O)O)c4cc(S(=O)(=O)O)cc(S(=O)(=O)O)c34)cc2)cc1	EPAC2 ant val 22µM
COc1ccccc1CN1CCCC(n2cc(C(=O)N3CCCC3)nn2)C1 (stereo not drawn)	none
CCCCC[C@H](O)CC(=O)CCc1ccc(O)c(OC)c1	none
CC[C@@H]1/C=C(\C)C[C@H](C)C[C@H](OC)[C@H]2O[C@@](O)(C(=O)C(=O)N3CCCC[C@H]3C(=O)O[C@H](/C(C)=C/[C@@H]3CC[C@@H](Cl)[C@H](OC)C3)[C@H](C)[C@@H](O)CC1=O)[C@H](C)C[C@@H]2OC	none
COc1cccc(CN(CC(=O)NCc2ccccc2)S(=O)(=O)CCl)c1	EPAC2 ant val inconclusive
COc1ccc(C(=O)N2CCC3(CCCN(c4cccc(-c5ccccc5)c4)C3)CC2)cc1	EPAC1 ag val 100µM
O=c1c(-c2cccs2)nc2cnc(N3CCOCC3)nc2n1Cc1ccc(F)cc1	none
C=C1C[C@@]23C[C@@]1(O)CCC2[C@@]12C=CC(O)[C@](C)(C(=O)O1)C2C3C(=O)O (stereo partly drawn)	EPAC1 ag val inconclusive

Source: PubChem BioAssay
